# Experimental data reported in PubChem BioAssay (EPA / NIEHS).
# Inconclusive results are not listed. Activity calls are given as the source filed them. Rule for the calls: active = hit-call score of the fitted dose curve at least 0.9, where 1 is the maximum; inconclusive = response in the unintended direction; inactive = score below 0.9.
# Assay: Tanguay_ZF_120hpf_NC_legacy: (Legacy) Oregon State University Tanguay Lab 120 Hour Post-fertilization zebrafish Assay for Notochord and Tail Malformation (AID 2283656)
# Protocol: Tanguay_ZF_120hpf_legacy is a whole embryo, multiplexed endpoint assay using zebrafish larvae exposed for 120 hours post fertilization on a 96-well plate.Tanguay_ZF_120hpf_NC_legacy is one of one assay component(s) measured or calculated from the Tanguay_ZF_120hpf_legacy assay. It is designed to make measurements of zebrafish development as detected with brightfield microscopy of developing zebrafish embryos.Data from the assay component Tanguay_ZF_120hpf_NC_legacy was analyzed into 1 assay endpoints. This assay endpoint, Tanguay_ZF_120hpf_NC_legacy, was analyzed in the positive analysis fitting direction relative to DMSO as the negative control and baseline of activity. Using a type of morphology reporter, gain-of-signal activity can be used to understand changes in developmentals as they relate to the whole embryo. To generalize the intended target to other relatable targets, this assay endpoint is annotated to the zebrafish development intended target family, where the subfamily is embryonic notochord morphogenesis.
# Zebrafish husbandry: Tropical 5D wild-type adult zebrafish were housed in at an approximate density of 1000 per 100 gallon tank at the Sinnhuber Aquatic Research Laboratory, Oregon State University, Corvallis, OR. Each tank was kept at standard laboratory conditions of 28C on a 14-h light/10-h dark photoperiod in fish water consisting of reverse osmosis water supplemented with a commercially available salt (Instant Ocean). Spawning funnels were placed into the tanks the night prior, and embryos were collected and staged. To increase bioavailability, the chorion was enzymatically removed using pronase (63.6mg/ml, >/= 3.5U/mg, Sigma-Aldrich: P5147) at 4 hours post fertilization (hpf) using a custom automated dechorionator.Chemical exposures: Six hpf dechorionated embryos were placed 1 embryo per well in a 96-well plate prefilled with 90 ul of EM using automated embryo placement systems (AEPS). Ten microliters of each row of dilution plate 2 was added to 2 exposure plates. The final DMSO concentration used was 0.64% (vol/vol). Thirty-two embryos were also exposed to 5uM trimethyltin chloride (positive control). Plates were sealed to prevent evaporation and foil covered to reduce light exposure and kept in a 28C incubator. Embryos were statically exposed until 120 hpf. At 24 hpf, embryos were assessed for photomotor response using a custom photomotor response analysis tool (PRAT) and for developmental toxicity endpoints (MO24: mortality at 24 hpf, DP: developmental progression, SM: spontaneous movement, and NC: notochord distortion). At 120 hpf, locomotor activity was measured using Viewpoint Zebralab and assessed for 18 endpoints. Zebrafish acquisition and analysis program (ZAAP), a custom program designed to inventory, acquire, and manage zebrafish data, was used to collect developmental endpoints as either present or absent (i.e., binary responses were recorded). If mortality occurred for an embryo (at either 24 or 120 hpf), the non-mortality endpoints were not measured.
SMILES,outcome,AC50
CCOP(=S)(Oc1ccc([N+](=O)[O-])cc1)c1ccccc1 (stereo unspecified),inactive,–
Cc1ccc(O)cc1C,inactive,–
CCCCCCCc1ccc(O)cc1,inactive,–
[N-]=[N+]=[N-],inactive,–
CCNc1nc(Cl)nc(NC(C)(C)C)n1,inactive,–
Cc1ccc([N+](=O)[O-])cc1C,inactive,–
O=P(Oc1ccccc1)(Oc1ccccc1)Oc1ccccc1,inactive,–
CC(Cl)(Cl)C(=O)O,inactive,–
CCC1(c2ccccc2)C(=O)N=C(O)NC1=O (stereo unspecified),inactive,–
CCCN(CCC)c1c([N+](=O)[O-])cc(C(C)C)cc1[N+](=O)[O-],inactive,–
COCCOCCO,inactive,–
CC(Cc1ccc(OCC(=O)O)cc1)NCC(O)c1csc(C(F)(F)F)n1 (stereo unspecified),inactive,–
O=[N+]([O-])c1ccc(Cl)c(Cl)c1,inactive,–
CSC(C)(C)C=NO,inactive,–
CCOP(=S)(OCC)SCSCC,inactive,–
CCOc1ccc(C(C)(C)COCc2cccc(Oc3ccccc3)c2)cc1,inactive,–
Cc1ccc(N)cc1N,inactive,–
Nc1ccc(Cl)cc1,inactive,–

SMILES,outcome,AC50
CC(C)(C)OOC(C)(C)C,inactive,–
CN(C)C(=O)Cl,inactive,–
c1ccc2c(c1)Nc1ccccc1S2,inactive,–
CCN(CC)c1ccccc1,inactive,–
O=P1(N(CCCl)CCCl)NCCCO1 (stereo unspecified),inactive,–
c1nc[nH]n1,inactive,–
CCOS(=O)(=O)OCC,inactive,–
CCCCN(CCCC)SN(C)C(=O)Oc1cccc2c1OC(C)(C)C2,inactive,–
Nc1ccc2ccccc2c1,inactive,–
O=C(O)C(Cl)Cl,inactive,–
Cc1cccc(N)c1,inactive,–
O=C(O)C1C(C(=O)O)C2(Cl)C(Cl)=C(Cl)C1(Cl)C2(Cl)Cl (stereo unspecified),inactive,–
c1ccc(OP(Oc2ccccc2)Oc2ccccc2)cc1,inactive,–
ClC(Cl)c1ccccc1,inactive,–
CCC(C)(C)c1ccc(O)cc1,–,47.9 µM (active)
CC(C)(C)c1ccc(O)cc1,inactive,–
c1cc2c3c(cccc3c1)CC2,inactive,–
Nc1cc2c3c(c1)C(c1ccccc1)=N[C@@H](NC(=O)c1cccnc1)C(=O)N3CC2,inactive,–
